Assay results taken from the supplement of paper PMC6555819.

Assays:
Assay in all cases: PBM binding z-score (relative to random genomic background probes); higher = stronger binding; sequences stand for … in GC…GCGATTGACAGCGTAGAATGAAGG
[1] = system: RARb homodimer (NR concentration 270 nM)
Summary of the method: (§1)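 Probes were double-stranded and carried 34-nt variable regions with direct-repeat seeds, single-nucleotide variants, half-site ablations and random human genomic background sequences, printed on custom Agilent 4×180K protein-binding microarrays. Arrays were incubated 1 h with ligand-free nuclear receptor dimers in PBS pH 7.4, 2% milk, 0.02% Triton X-100, 1 mM DTT, 0.2 mg/mL BSA and 0.4 mg/ml salmon testes DNA. Antibodies against each partner (one per run) detected binding, and scanned fluorescence was regression-normalized. Binding z-scores use the random background probes as reference.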

[2] = system: RARg:RXRa (NR concentration 270 nM, RXRa partner concentration 90 nM)
Summary of the method: as §1

[3] = system: RARg homodimer (NR concentration 270 nM)
Summary of the method: as §1

[4] = system: RXRa DBDmut IVT, anti-RXR (DBD mutation: RXRa K156A/R161A, NR concentration 90 nM)
Summary of the method: as §1

[5] = system: RXRa homodimer (NR concentration 180 nM)
Summary of the method: as §1

[6] = system: THRa:RXRa (NR concentration 90 nM, RXRa partner concentration 90 nM)
Summary of the method: as §1

[7] = system: THRa homodimer (NR concentration 90 nM)
Summary of the method: as §1

[8] = system: VDR homodimer (NR concentration 270 nM)
Summary of the method: as §1

| Sequence | PBM binding z-score [1] | PBM binding z-score [2] | PBM binding z-score [3] | PBM binding z-score [4] | PBM binding z-score [5] | PBM binding z-score [6] | PBM binding z-score [7] | PBM binding z-score [8] |
| --- | --- | --- | --- | --- | --- | --- | --- | --- |
| AGTCAAAGTTGACTAGGTAACGTAAGATTCAGCT | 0.0886 | 0.519 | 0.771 | 0.028 | 0.242 | 0.477 | -0.555 | -0.638 |
| AGAACGAGGGCACGCTGAGTTGCTAGCAGAGTAG | 0.875 | 1.48 | 1.95 | 1.69 | 1.1 | 1.51 | -0.328 | 1.42 |
| TAGCCTAGGTCAGATCGCGCCAGTATACGCTATA | 1.68 | 2.64 | 3.2 | -0.216 | 1.22 | 1.61 | 0.165 | -0.0657 |
| CAAACTAGGTCAAGGTCAAAGACGGTTTGTGCCA | 5.1 | 5.82 | 6.9 | 3.16 | 5.06 | 4.34 | 3.55 | 4.1 |
| AGAATTAGGTTACCAAAGATCAGGGAAACGCTTG | 0.444 | 0.812 | 0.884 | 0.172 | 0.88 | 1.12 | 0.308 | -0.053 |
| GGAACGAGGGCATTCGAGTTGATCGCATGGCGAT | 0.71 | 1.11 | 1.52 | 3.18 | 0.775 | 3.44 | -0.598 | 3.38 |
| GCTCGGAGGACAAGGTCAGAGCTTTGTCCGTAGA | 2.9 | 3.28 | 3.6 | 0.373 | 2.33 | 2.87 | 1.13 | 0.705 |
